Pol eta inh: blocks human DNA polymerase eta activity; Q9Y253; recombinant Pol eta, fluorescent DNA replication assay; Potency, µM (top dose mostly 114 µM), usual class: inhibitors; 1.2% of 390,000 active; AID 588591
Target sequence (Q9Y253 whole entry, looked up): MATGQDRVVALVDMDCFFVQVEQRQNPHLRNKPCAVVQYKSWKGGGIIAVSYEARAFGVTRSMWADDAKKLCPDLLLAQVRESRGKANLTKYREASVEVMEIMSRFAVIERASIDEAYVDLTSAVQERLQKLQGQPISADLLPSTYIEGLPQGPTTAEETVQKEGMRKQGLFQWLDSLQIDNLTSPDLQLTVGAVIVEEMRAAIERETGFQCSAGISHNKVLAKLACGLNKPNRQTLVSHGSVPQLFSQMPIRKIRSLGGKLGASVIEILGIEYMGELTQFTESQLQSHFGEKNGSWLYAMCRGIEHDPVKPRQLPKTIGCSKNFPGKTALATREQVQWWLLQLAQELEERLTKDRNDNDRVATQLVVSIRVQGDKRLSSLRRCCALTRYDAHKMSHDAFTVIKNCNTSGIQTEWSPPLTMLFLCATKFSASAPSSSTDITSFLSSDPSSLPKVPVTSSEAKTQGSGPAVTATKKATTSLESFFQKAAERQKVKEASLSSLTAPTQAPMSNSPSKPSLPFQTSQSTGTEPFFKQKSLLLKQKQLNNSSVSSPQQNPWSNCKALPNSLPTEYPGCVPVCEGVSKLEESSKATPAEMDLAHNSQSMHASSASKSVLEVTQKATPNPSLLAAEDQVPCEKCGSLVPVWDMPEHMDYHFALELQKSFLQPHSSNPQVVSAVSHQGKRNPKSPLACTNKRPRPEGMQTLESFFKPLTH
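Pol eta at 10 nM preincubated with compounds 15 min at room temperature; reaction started with fluorescent substrate (50 nM final) and read kinetically at 0 and 10 min.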
GCN5L2 inh: inhibitors of human GCN5L2 histone acetyltransferase; Q92830; GCN5L2 HAT assay, ThioGlo1 CoA-SH fluorescence; Potency, µM (doses to about 58.9 µM), most hits filed as inhibitors; 0.21% of 390,000 active; AID 504327
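GCN5L2 (20 nM) in 50mM HEPES pH 7.5, 0.1mM EDTA, 0.01% Tween-20 preincubated 15 min with compounds at room temperature. Reaction started with H3(1-25) 75uM, acetyl-CoA 70uM, ThioGlo1 50uM; CoA-thiol fluorescence (Ex340/Em540) read at 0 and 20 min.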
Pol iota inh: blocks human DNA polymerase iota activity; Q9UNA4; Pol iota fluorescent replication assay, 10 min; Potency, µM (doses to about 115 µM), actives largely listed as inhibitors; 1% of 390,000 active; AID 588590
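Pol iota at 10 nM preincubated 15 min with compounds at room temperature; reaction started with fluorescent substrate, 50 nM final. Fluorescence read kinetically at 0 and 10 min; buffer-only wells as negative control.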
POLB inh: inhibitors of human DNA polymerase beta; Pol beta primer extension/strand displacement, fluorescence kinetic; Potency, µM (top dose mostly 114 µM), hits mostly inhibitors; 1.3% of 340,000 active; AID 485314
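Enzyme-only controls used 10 nM Pol beta; buffer lacking enzyme served as negative control. Compound preincubated 15 min, then 50 nM substrate added; 0 and 10 min reads at room temperature.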
GLS inh: glutaminase GLS (human) inhibition; O94925; Potency, µM (doses to about 45.5 µM), hits mostly inhibitors; GLS enzymatic activity, qHTS titration; 0.21% of 410,000 active; AID 624170
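Coupled fluorescence readout: glutamate oxidase/HRP/Amplex Red detect glutamate formed by hKGA from L-glutamine (1 mM solution added). Buffer 45 mM KH2PO4 pH 8.2, 0.02% Tween-20; reads at t0 and 30 min RT.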
POLK inh: DNA polymerase kappa (human) inhibition; 0.53% of 400,000 active; Potency, µM (doses to about 107 µM), most hits filed as inhibitors; purified Pol kappa, fluorescent DNA synthesis assay, 10 min
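50 nM final substrate added after 15 min RT preincubation of 10 nM Pol kappa with compound; fluorescence read at 0 and 10 min.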
Of the large screens only hits and unclear results are named; the others gave an inactive call. Only some compounds are listed: those with a hit (about 2.4% of all), similar ones and a draw of the others. The call rests on the fitted dose curve; in most records, active means well fitted inhibition curve with a large enough effect; inconclusive means small, poorly fitted or top-dose-only effect, or another doubt; inactive means no such curve, though single readings can be large or run the other way.

CC(C)N(C(=O)Nc1ccc2nsnc2c1)C(C)C	Pol eta inh 8.91µM, Pol iota inh 1µM, POLB inh 10µM, POLK inh 50.1µM
COc1ccc(OC)c(C2CC(=O)N3CN(c4ccccc4F)CSC3=C2C#N)c1 (stereo unspecified)	GCN5L2 inh 8.91µM
N#Cc1c(NC(=S)NC(=O)Cc2cccs2)sc2c1CCCCC2	POLB inh 45µM, POLK inh inconclusive
COc1cc(/C=C2/C(=O)NN(c3ccc(Cl)cc3)C2=O)cc(OC)c1O	Pol iota inh inconclusive
Cc1ccccc1OCC(=O)N/N=C/c1cccc2cccnc12	none
COC(CNC(=O)c1ccc2c3c(onc13)-c1ccccc1C2=O)OC	Pol eta inh inconclusive, Pol iota inh 18µM
CCCSS/C(CCO)=C(/C)N(C=O)Cc1cnc(C)nc1N	none (no result: Pol eta inh, Pol iota inh, POLB inh)
O=S(=O)(c1ccccc1)c1nc(-c2ccc(Cl)cc2Cl)oc1N1CCCCCC1	POLB inh inconclusive
COc1ccc(NC(=O)NNC(=O)COc2ccc3ccccc3c2)cc1OC	none
CNC(=O)c1c(NC(=O)c2nc3ccccc3s2)sc2c1CCC2	POLB inh 44.7µM (no result: Pol eta inh, Pol iota inh, GLS inh, POLK inh)
O=C(COc1ccccc1F)Nc1ccc(OCc2cc(=O)n3ccccc3n2)cc1	Pol eta inh inconclusive
CCc1nc2ccc(C(=O)NCCc3ccc(OC)c(OC)c3)cc2nc1CC	POLB inh inconclusive
CCc1nn2c(=O)cc(COc3ccc(NC(=O)c4ccco4)cc3)nc2s1	Pol iota inh 71µM
CC1CCc2nc3ccc(S(=O)(=O)N4CCC(C(=O)NCc5ccccc5Cl)CC4)cc3c(C(=O)O)c2C1 (stereo unspecified)	Pol eta inh inconclusive, Pol iota inh 50.1µM, POLB inh 39.8µM, POLK inh inconclusive
COCCN(C(=O)c1cc2c(s1)CCCCC2)c1c(N)n(Cc2ccccc2)c(=O)[nH]c1=O	none (no result: POLB inh)
CC(C)CC(NC(=O)CNC(=O)C(Cc1ccc(O)cc1)NC(=O)C(CO)NC(=O)C(Cc1c[nH]c2ccccc12)NC(=O)C(Cc1cnc[nH]1)NC(=O)C1CCC(=O)N1)C(=O)NC(CCCN=C(N)N)C(=O)N1CCCC1C(=O)NCC(N)=O (stereo unspecified)	none (no result: Pol eta inh, GCN5L2 inh, Pol iota inh, POLB inh, POLK inh)
Cc1cc(C)nc(NS(=O)(=O)c2ccc(NC(=O)c3cc(-c4ccccc4)nc4ccccc34)cc2)n1	Pol eta inh inconclusive
Cc1cc(O)c(C(c2cccc(F)c2)N2CCC(C)CC2)c(=O)n1Cc1ccco1 (stereo unspecified)	none
O=C(COC(=O)c1ccco1)Nc1nc2c(F)c(F)c(F)cc2s1	Pol eta inh inconclusive, Pol iota inh inconclusive, POLB inh 50µM
O=[N+]([O-])c1ccc(O/N=[N+](\[O-])N2CCCCC2)c([N+](=O)[O-])c1	none (no result: Pol eta inh, GCN5L2 inh, POLB inh, GLS inh)
COc1ccc(C)cc1NC(=O)c1c(C(=O)Nc2cccc(C)c2C)sc2nc(C)cc(=O)n12	none
O=C(NNC(=O)C1[C@H]2CCCC[C@@H]12)Nc1cccc2ccccc12 (stereo partly specified)	GCN5L2 inh 25.1µM
CCN(N=O)c1ccc(/C=C2\C=Cc3ccccc32)cc1	none (no result: Pol eta inh, GCN5L2 inh, POLB inh, GLS inh)
COCCNC(=S)Nc1ccc2nsnc2c1	Pol iota inh 20µM
COc1cc2c(cc1O)CCN[C@@]21CS[C@H]2c3c(OC(C)=O)c(C)c4c(c3C(COC1=O)N1C2C2c3c(cc(C)c(OC)c3O)CC([C@@H]1O)N2C)OCO4 (stereo partly specified)	GLS inh 22.4µM (no result: Pol eta inh, Pol iota inh, POLB inh)
CN(C)c1ccc(N=Nc2ccc(/C=C/c3ccnc4ccccc34)cc2)cc1	Pol iota inh inconclusive (no result: Pol eta inh, GCN5L2 inh, POLB inh, GLS inh)
O=C(CCc1ccccc1)NCCc1csc(-c2cccc(F)c2)n1	none
CCC(=O)NC(c1cccc([N+](=O)[O-])c1)c1c(O)ccc2ccccc12 (stereo unspecified)	Pol iota inh 89µM
COc1ccc2ccccc2c1C(O)c1nccn1C (stereo unspecified)	Pol iota inh 25µM
O=C(O)c1cc(C(=O)O)cc(-c2ccc(/C=c3/sc4nc5ccccc5n4c3=O)o2)c1	Pol eta inh 3.5µM, Pol iota inh 10µM, POLB inh 4.5µM, POLK inh 18µM
CC(=O)Oc1ccc(Cl)cc1/C=C/c1ccc2ccccc2n1	none

Compound activity (PubChem BioAssay)
